These results are taken from PubChem BioAssay.

The term AC50 denotes the concentration giving half of the maximal activity seen. For orientation: viability means a read-out of living cells in per cent, often relative to untreated cells. Broadly, the IC50 is the concentration at which inhibition is half-maximal.

Records with an inconclusive call do not appear. The source made the active and inactive calls.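 Rule for the calls, unless noted: active = normalized viability below 100% at a tested concentration; inactive = the rest.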

The nature of assay [1]: growth inhibition of DIPG glioma cells, dose response, cell-based, SU-DIPG-XVII, MIPE5.0, CellTiter-Glo, qHTS (AID 1347060; cut-off not given, nearly all actives have AC50 up to about 26 µM;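 for AC50: cells exposed to compound for 48 hours before viability readout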). As to conditions: SU-DIPG-XVII viability, CellTiter-Glo ATP luminescence. On the technique in general: In ATP-based viability assays light output follows the ATP content of the culture.
The nature of assay [2]: growth inhibition of DIPG glioma cells, dose response, cell-based, SU-DIPG-XIII, MIPE4.0, CellTiter-Glo, qHTS (AID 1347061; cut-off not given, nearly all actives have AC50 up to about 37 µM;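 note: cells exposed to compound for 48 hours before readout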). The settings on record: SU-DIPG-XIII viability, CellTiter-Glo ATP luminescence.
The nature of assay [3]: growth inhibition of DIPG glioma cells, dose response, cell-based, JHH-DIPG-1, MIPE4.0, CellTiter-Glo, qHTS (AID 1347062; cut-off not given, nearly all actives have AC50 up to about 27 µM;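 for AC50: cells exposed to compound for two days before readout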). As to conditions: JHH-DIPG-1 viability, CellTiter-Glo ATP luminescence.
Assay [4] in a line: growth inhibition of DIPG glioma cells, dose response, cell-based, SU-DIPG-IV, MIPE4.0, CellTiter-Glo, qHTS (AID 1347063; cut-off not given, nearly all actives have AC50 up to about 30 µM;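 note: compound exposure lasted 48 hours before the viability readout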). The settings on record: SU-DIPG-IV viability, CellTiter-Glo ATP luminescence.
A short description of assay [5]: viability loss in pontine glioma line – cell-based, SU-DIPG-XXV, MIPE5.0, CellTiter-Glo, qHTS, dose response (AID 1347065; cut-off not given, nearly all actives have AC50 up to about 26 µM;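 note: cells exposed to compound for 48 hours before ATP readout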). As to conditions: CellTiter-Glo ATP luminescence.
Assay [6] can be described thus: SU-DIPG-VI glioma cell viability, MIPE4.0 library, CellTiter-Glo luminescence, qHTS (AID 1347066; cut-off not given, nearly all actives have AC50 up to about 30 µM;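 note: cells exposed to compound for 48 hours before readout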). As to conditions: CellTiter-Glo ATP luminescence.
Assay [7] can be described thus: sensitizers of A549 cells to miR-34 induction, primary screen, imaging, A549 dox-inducible miR-34, nuclei and caspase counts (AID 1347080;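 active = compounds whose cell count with miR-34 switched on is under 0.7 times the count with it off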). The settings on record: A549 miR-34 inducible, Hoechst nuclei count, 48 h.
A short description of assay [8]: modifiers of HSF1 nuclear foci, imaging, Selleck Cancer Library (AID 1347162; in the data active = plate-normalised HSF1 focus index below about 0.46). As to conditions: human cells, at 10 µM; SSMD: measured here: HSF1 foci SSMD mean; cell count: measured here: cell number; plate-normalised HSF1 focus index: stronger effect = lower value.
A short description of assay [9]: survival rescue of mitochondrial mutant cells in low glucose, primary screen, MELAS cybrids, Rieske KO mouse fibroblasts, CellTiter-Glo (AID 1508586;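 active = mean z-score across replicates of 1.96 or higher in either the MELAS or the Rieske mutant cell line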;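 note: z relative to plate mean and SD of compound and empty wells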).
Assay [10] can be described thus: ovarian cancer cell viability with rucaparib, profiling panel, oncology-focused library, rucaparib conditional (AID 1508598). The settings on record: patient-derived ovarian cancer cells, CellTiter-Glo viability, 144 h, stronger effect = lower value.
Assay [11] is described as follows: JHH-DIPG-1 glioma cell viability, MIPE5.0 library, CellTiter-Glo luminescence, qHTS (AID 1347067; cut-off not given, nearly all actives have AC50 up to about 26 µM;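 note: cells exposed to compound for 48 hours before readout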). The settings on record: JHH-DIPG-1 glioma viability, CellTiter-Glo ATP luminescence.
The nature of assay [12]: SU-DIPG-XXV glioma cell viability, MIPE5.0 library, qHTS (AID 1347068; cut-off not given, nearly all actives have IC50 up to about 30 µM;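 for IC50: cells exposed to compound for 48 hours before viability readout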). On the technique in general: Quantitative high-throughput screening tests each substance at several concentrations.
Assay [13] is described as follows: growth inhibition of DIPG glioma cells, dose response, cell-based, SU-DIPG-XIII, MIPE5.0, CellTiter-Glo, qHTS (AID 1347064; cut-off not given, nearly all actives have AC50 up to about 23 µM). As to conditions: SU-DIPG-XIII viability, CellTiter-Glo ATP luminescence.

For `O=C(NCCCNc1nc(Nc2cccc(NC(=O)N3CCCC3)c2)ncc1I)c1cccs1`, the half-maximal activity concentration (AC50) in assay [1] is 16.6 µM (active); in assay [2], 20.9 µM (active); in assay [3], 23.5 µM (active); in [4], 14.8 µM (active); in [5] it was 3.72 µM (active); in assay [6] it was 20.9 µM (active). The fold change in [7] (stronger effect = lower value, cell number ratio, induced over uninduced) was 0.948 (inactive); in assay [7] (measured here: relative caspase fold change +Dox/-Dox), 1.03. Also, the cell count in assay [7] (measured here: total cells with miR-34 induction, stronger effect = lower value) worked out at 2780; in assay [7] (measured here: total cells without miR-34 induction) it was 2940; in assay [8] it was 7460. For the same molecule, the SSMD in assay [8] was -3.5. In addition, the plate-normalised HSF1 focus index in assay [8] is 0.877 (inactive). The z-score in [9] (MELAS cybrid survival, CellTiter-Glo 48 h, stronger effect = higher value) is -0.385 (inactive); in assay [9] (Rieske KO mouse fibroblast survival, CellTiter-Glo 72 h), -0.479. In addition, the viability was 115% (inactive) in assay [10] (at 0.000305 µM, OCI-C5x cells, with rucaparib 10 µM, 100% = cells with rucaparib alone); 106% (inactive) in assay [10] (at 0.000305 µM, OCI-C5x cells, without rucaparib); 91.2% (active) in assay [10] (at 0.000305 µM, OCI-P5x cells, with rucaparib 20 µM, 100% = cells with rucaparib alone); 89.1% (active) in assay [10] (at 0.000305 µM, OCI-P5x cells, without rucaparib); 116% (inactive) in [10] (at 0.00122 µM, OCI-C5x cells, with rucaparib 10 µM, 100% = cells with rucaparib alone); 102% (inactive) in [10] (at 0.00122 µM, OCI-C5x cells, without rucaparib). Also, the viability is 97.1% (active) in assay [10] (at 0.00122 µM, OCI-P5x cells, with rucaparib 20 µM, 100% = cells with rucaparib alone); 94.8% (active) in assay [10] (at 0.00122 µM, OCI-P5x cells, without rucaparib); 110% (inactive) in [10] (at 0.00488 µM, OCI-C5x cells, with rucaparib 10 µM, 100% = cells with rucaparib alone); 97.8% (active) in assay [10] (at 0.00488 µM, OCI-C5x cells, without rucaparib); 97.7% (active) in assay [10] (at 0.00488 µM, OCI-P5x cells, with rucaparib 20 µM, 100% = cells with rucaparib alone); 103% (inactive) in assay [10] (at 0.00488 µM, OCI-P5x cells, without rucaparib). Moreover, the viability in assay [10] (at 0.0195 µM, OCI-C5x cells, with rucaparib 10 µM, 100% = cells with rucaparib alone) was 112% (inactive); in assay [10] (at 0.0195 µM, OCI-C5x cells, without rucaparib), 102% (inactive); in assay [10] (at 0.0195 µM, OCI-P5x cells, with rucaparib 20 µM, 100% = cells with rucaparib alone), 104% (inactive); in assay [10] (at 0.0195 µM, OCI-P5x cells, without rucaparib), 101% (inactive); in [10] (at 0.0781 µM, OCI-C5x cells, with rucaparib 10 µM, 100% = cells with rucaparib alone) it was 123% (inactive); in assay [10] (at 0.0781 µM, OCI-C5x cells, without rucaparib) it was 112% (inactive). The viability was 99.5% (active) in assay [10] (at 0.0781 µM, OCI-P5x cells, with rucaparib 20 µM, 100% = cells with rucaparib alone); 106% (inactive) in assay [10] (at 0.0781 µM, OCI-P5x cells, without rucaparib); 137% (inactive) in assay [10] (at 0.313 µM, OCI-C5x cells, with rucaparib 10 µM, 100% = cells with rucaparib alone); 120% (inactive) in assay [10] (at 0.313 µM, OCI-C5x cells, without rucaparib); 98.3% (active) in [10] (at 0.313 µM, OCI-P5x cells, with rucaparib 20 µM, 100% = cells with rucaparib alone); 99.8% (active) in [10] (at 0.313 µM, OCI-P5x cells, without rucaparib). Further, the viability in assay [10] (at 1.25 µM, OCI-C5x cells, with rucaparib 10 µM, 100% = cells with rucaparib alone) was 122% (inactive); in assay [10] (at 1.25 µM, OCI-C5x cells, without rucaparib), 120% (inactive); in [10] (at 1.25 µM, OCI-P5x cells, with rucaparib 20 µM, 100% = cells with rucaparib alone), 85.2% (active); in assay [10] (at 1.25 µM, OCI-P5x cells, without rucaparib) it was 99.1% (active); in [10] (at 5 µM, OCI-C5x cells, with rucaparib 10 µM, 100% = cells with rucaparib alone) it was 76.6% (active); in [10] (at 5 µM, OCI-C5x cells, without rucaparib), 127% (inactive). The viability in [10] (at 5 µM, OCI-P5x cells, with rucaparib 20 µM, 100% = cells with rucaparib alone) was 68.2% (active); in assay [10] (at 5 µM, OCI-P5x cells, without rucaparib), 91.4% (active).

As to `C[C@@H]1CC[C@@]2(OC1)OC1CC3C4CC=C5CC(O)CCC5(C)C4CCC3(C)C1[C@@H]2C` (stereo not given in full), the molecule was called inactive in assay [1], in assay [2], in assay [3], in assay [4], in assay [5] and in assay [6]. Further, the call in assay [11] and in [12] was inactive.

As to `CC(C)C[C@H](NC(=O)[C@@H](NC(=O)c1cccc(-c2ccccc2)n1)[C@@H](C)O)B(O)O`, the AC50 is 0.0456 µM (active) in assay [1]; 16.6 µM (active) in assay [2]; 0.0526 µM (active) in assay [3]; 0.0235 µM (active) in assay [4]; 0.0204 µM (active) in assay [5]; 0.0662 µM (active) in assay [6]. Further, in assay [11], the AC50 is 81.1 nM (active). The half-maximal inhibitory concentration (IC50) in [12] is 25.7 nM (active).

As to `Cc1cc2c(cc1C1(c3ccc(C(=O)O)cn3)CC1)C(C)(C)CCC2(C)C`, the call in assay [1], in assay [2], in assay [3], in assay [4], in assay [13] and in assay [12] was inactive. The molecule further registered an SSMD in [8] of 2.63. This molecule also yielded a cell count in [8] of 7020. Further, the plate-normalised HSF1 focus index in [8] was 1.16 (inactive).

As to `Cc1[nH]nc2ccc(-c3cncc(OC[C@@H](N)Cc4ccccc4)c3)cc12`, the AC50 in [1] was 1.66 µM (active); in assay [2] it was 4.69 µM (active); in assay [3], 1.18 µM (active); in assay [4] it was 2.64 µM (active); in assay [5], 1.48 µM (active); in assay [6] it was 10.5 µM (active). For the same molecule, the AC50 in assay [11] was 1480 nM (active). Moreover, the concentration for half-maximal inhibition (IC50) in [12] was 1660 nM (active).
